ASK1 inh: human ASK1 kinase inhibition, primary screen; AlphaScreen MKK6 phosphorylation by ASK1, luminescence; AID 1159602; inhibition, % at 7.44 µM; Q99683; hit rate 0.99% among 22,000; in the data active = inhibition above about 35%;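 also: 0% = median of compound wells and 100% = no enzyme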
ULK1 primary: inhibitors of human ULK1 kinase | AlphaScreen Atg13 phosphorylation by ULK1, luminescence | inhibition, % at 5.96 µM | hit rate 1.9% among 30,000 | AID 1259251; in the data active = inhibition above about 43%;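 also: 0% = median of compound wells and 100% = no enzyme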
The depositor's hits bear a star; . = no result shown; ! = a repeat was not active. Sampled rows, rich in hits. Any-hit rate of the full collection: about 2.5%.

SMILES	ASK1 inh	ULK1 primary
O=C(Nc1ccc(N2CCOCC2)cc1)c1cccc(Nc2ccc(-n3ccnc3)cc2)c1	14.3	44.4*
c1ccc(Nc2cc(Nc3ccncc3)ncn2)cc1	19.7	61.0*
NC1CCC(C(=O)Nc2ccc3[nH]ncc3c2)CC1 (stereo not given)	14.3	55.1*!
CC(C)n1cnc2c(Nc3ccc(N4CCOCC4)cc3)nc(Nc3ncccn3)nc21	-12.8	15.8
CNC(=O)c1ccccc1Nc1cc(Nc2ccc(N3CCN(C)CC3)cc2OC)ncc1C(F)(F)F	19.1	91.2*
CNC(=O)c1ccccc1Nc1cc(NC(=O)C(OC)c2ccccc2)ncc1C(F)(F)F (stereo not given)	-16.5	-10.5
CCNc1cc(C(=O)Nc2ccc(N3CCOCC3)cc2)c2ccccc2n1	-0.3	4.5
Fc1cc(N2CCOCC2)ccc1Nc1nccc(-c2cncc(N3CCOCC3)c2)n1	14.6	29.6
O=C(Nc1ccc(-c2cn[nH]c2)cc1)C1COc2ccccc2O1 (stereo not given)	11.8	-2.1
Cc1ccc(-c2ccc(Nc3ncc4ccc(-c5cnn(C)c5)c(Cl)c4n3)cc2)cn1	2.1	43.8*
C=C(NC(=O)C(=C)NC(=O)c1csc(C2=NC3c4csc(n4)C4NC(=O)c5csc(n5)C(C(C)(O)C(C)O)NC(=O)C5CSC(=N5)C(=CC)NC(=O)C(C(C)O)NC(=O)c5csc(n5)C3(CC2)NC(=O)C(C)NC(=O)C(=C)NC(=O)C(C)NC(=O)C(C(C)CC)NC2C=Cc3c(C(C)O)cc(nc3C2O)C(=O)OC4C)n1)C(N)=O (stereo not given)	.	42.8*
COc1cc(Nc2nc(NCCCN3CCCC3=O)c3[nH]cnc3n2)cc(OC)c1OC	-32.5	74.3*
c1ccc2[nH]ccc2c1	.	83.3*
CCOC(=O)C(C)(N)Cc1ccc(O)c(O)c1 (stereo not given)	.	-13.3
Cc1cc(Nc2ccc(N3CCOCC3)cc2)nc(N2CCN(Cc3ccc4c(c3)OCO4)CC2)n1	42.5*	0.2
Cc1cnc(Nc2ccncc2)nc1NCCOc1ccccc1	6.0	50.3*
Cc1ncn(-c2ccc(Nc3ncc4cccc(-c5cncnc5)c4n3)cc2)n1	9.6	13.7
O=C(Nc1ccc(Nc2nccc(-c3ccc4nc(C5CC5)[nH]c(=O)c4c3)n2)cc1)N1CCCC1	-44.2	58.8*
Cc1cnc(Nc2ccc(-n3ccnc3)cc2)nc1NCCc1ccc(O)cc1	-12.0	28.8
Cc1ncn(-c2ccc(Nc3ncc4cccc(-c5cnc6ccccc6c5)c4n3)cc2)n1	-8.0	9.5
CNC(=O)c1ccccc1Nc1cc(Nc2ncccn2)ncc1C(F)(F)F	10.1	18.7
Cc1nn(C)c(C)c1-c1nc(NCc2cccnc2)c2ncn(-c3ccccc3)c2n1	-18.3	33.9
O=C(Nc1ccc(N2CCOCC2)cc1)c1cncc(Nc2ccncc2)c1	-27.9	65.8*
COc1cc2nc(-c3ccc(N4CCOCC4)nc3)nc(Nc3cc(OC)c(OC)c(OC)c3)c2cc1OC	0.9	-5.5
Nc1n[nH]c2c(Br)cc(NC(=O)C3COc4ccccc4O3)cc12 (stereo not given)	-26.3	57.9*
SMILES	ASK1 inh	ULK1 primary
CC(C)n1cnc2c(Nc3ccccc3)nc(NC3CCC(O)CC3)nc21 (stereo not given)	2.0	55.9*
O=C(Cc1cn(-c2ccc(Nc3ccc(-n4ccnc4)cc3)nn2)c2ccccc12)NCc1nc2ccccc2[nH]1	7.4	13.5
c1ccc2c(c1)nc(NCCCn1ccnc1)c1nc3ccccc3n12	.	-7.0
Cn1nccc1Nc1cc(C(=O)NCc2cccnc2)ccn1	-7.9	1.5
c1ccc(-c2nccc(Nc3ccc(OCCN4CCCCC4)cc3)n2)cc1	15.0	1.9
COc1cc(Nc2cc(Nc3ccncc3)ncn2)cc(OC)c1OC	17.4	62.4*
CCS(=O)(=O)Nc1ccc(-c2ccnc(Nc3ccc(S(N)(=O)=O)cc3)n2)cc1	-7.8	60.0*
CNC(=O)c1ncccc1Nc1cc(Nc2ccc3c(c2)CCC(=O)N3)ncc1C(F)(F)F	-5.9	47.5*
FC(F)(F)c1cccc(CNc2nc(Nc3ccccc3)nc3c2ncn3-c2ccccc2)c1	12.7	-3.5
NCC(O)c1ccc(O)c(O)c1 (stereo not given)	.	80.3*
C=CCn1c(SCC(=O)O)nc2c1c(=O)n(C)c(=O)n2C	.	0.2
Cc1ncn(-c2ccc(Nc3ncc4cccc(-c5cnn(CC6CC6)c5)c4n3)cc2)n1	3.2	64.2*
CC(=O)Nc1ccc(Nc2nc(-c3ccc(N4CCOCC4)nc3)nc3nc[nH]c23)cc1	10.2	-11.3
Cn1cc(-c2ccc3cnc(Nc4ccc(-n5cnc(N6CCOCC6)n5)cc4)nc3c2OCCN2CCOCC2)cn1	1.3	33.1
COc1cc2nc(Nc3ccncc3)nc(Nc3ccc(N4CCOCC4)cc3)c2cc1OC	42.2*	-4.3
COc1ccc(-c2cc(NCCO)nc(N)n2)cc1	1.3	-1.0
C=CCN(C(=O)CCC(=O)Nc1cc(C)on1)C1(C(=O)NC2CCCCC2)CCCC1	.	1.6
O=C(NCc1ccccc1)c1ccnc(Nc2ccc(-n3ccnc3)cc2)c1	-13.3	-1.9
Cc1ncn(-c2ccc(Nc3ncc4cccc(-c5ccncc5F)c4n3)cc2)n1	32.9	50.8*
O=C(Nc1ccc(N2CCOCC2)cc1)c1cccc(Nc2ccncc2)c1	-18.0	69.5*
Cc1cnc(CNc2cc(-c3ccccc3F)nc(-c3ccncc3)n2)nc1	.	-2.1
OC1CCN(c2ccc(Nc3nccc(-c4cc(F)cc(N5CCOCC5)c4)n3)cc2)CC1	31.0	44.7*
N[C@H]1CC[C@@H](C(=O)Nc2cccc3cnccc23)C1	-8.8	-0.9
CCNc1ncc(C)c(NCCOc2ccccc2)n1	-0.1	2.2
c1ccc(-c2cc(NCCCN3CCOCC3)nc(-c3ccccn3)n2)nc1	.	-2.5
SMILES	ASK1 inh	ULK1 primary
CCCNc1nc(Nc2cnccn2)nc2c1ncn2-c1ccsc1	-1.4	-4.4
Oc1ccc(CCNc2nc(Nc3ncccn3)nc3nc[nH]c23)cc1	-6.0	8.0
O=C(Nc1ccccc1)c1cccc(N2CCN(Cc3ccc4c(c3)OCO4)CC2)n1	-5.5	-7.3
COc1cc(Nc2nc(Nc3nccc4ccccc34)nc3nc[nH]c23)cc(OC)c1OC	-8.3	1.3
Cc1ncc(COP(=O)(O)O)c(C=O)c1O	.	-13.3
COc1cc(C)c(Cl)cc1S(=O)(=O)Nc1ccc(-c2cn3ccc(C)nc3n2)cc1	.	-25.7
COc1cc(Nc2nc(Nc3ccc4ncccc4c3)ncc2C)cc(OC)c1OC	15.8	63.4*
CN(C)CCN(C)c1cc(-c2cn[nH]c2)ccc1NC(=O)OCc1ccccc1	-3.4	-1.6
COc1cc(Nc2nc(Nc3ccccc3)c3[nH]cnc3n2)cc(OC)c1OC	-9.7	65.0*
O=C(NCCOc1ccccc1)c1cc(N2CCc3ccccc3C2)nc2ccccc12	-20.9	3.9
Cc1ncn(-c2ccc(Nc3ncc4cccc(-c5ccc(C#N)nc5)c4n3)cc2)n1	3.3	12.1
O=C1NC(=O)/C(=C\c2cc(Br)cc(Cl)c2O)S1	.	44.4*
FC(F)(F)c1ccc(Cn2cnc3c(Nc4ccccc4)nc(NC4CCN(Cc5ccccc5)CC4)nc32)cc1	2.9	-3.6
Cc1ncn(-c2ccc(Nc3nccc(-c4ccc(N5CCOCC5)cc4)n3)cc2)n1	7.3	16.2
CN(C)c1ccc(C(=C2C=CC(=[N+](C)C)C=C2)c2ccccc2)cc1	.	9.2
CCOC(=O)N1CCN(c2cc(-c3ccc(F)cc3)nc(C)n2)CC1	.	9.1
Cc1noc(C)c1-c1cc(NCc2cccc(C(F)(F)F)c2)ncn1	-12.8	-6.3
O=C(O)c1ccccc1-c1c2cc(I)c(=O)c(I)c-2oc2c(I)c(O)c(I)cc12	.	26.0
CC(C)n1cnc2c(NCc3cccnc3)nc(Nc3ccc(-n4ccnc4)cc3)nc21	13.5	5.4
